FH mod – Identification of activators of human fumarate hydratase by quantitative high-throughput screening. Fumarate hydratase, mitochondrial (Homo sapiens), P07954. FH coupled MDH/diaphorase resazurin fluorescence, 15 min. Potency, µM (highest dose often 79.9 µM), usual class: inhibitors. 54,000 compounds, 0.22% hits; note: the screen sought activators but most active calls are inhibition curves; nearly all actives have a fitted effect of over 45% in size
Target sequence (P07954 whole entry, looked up): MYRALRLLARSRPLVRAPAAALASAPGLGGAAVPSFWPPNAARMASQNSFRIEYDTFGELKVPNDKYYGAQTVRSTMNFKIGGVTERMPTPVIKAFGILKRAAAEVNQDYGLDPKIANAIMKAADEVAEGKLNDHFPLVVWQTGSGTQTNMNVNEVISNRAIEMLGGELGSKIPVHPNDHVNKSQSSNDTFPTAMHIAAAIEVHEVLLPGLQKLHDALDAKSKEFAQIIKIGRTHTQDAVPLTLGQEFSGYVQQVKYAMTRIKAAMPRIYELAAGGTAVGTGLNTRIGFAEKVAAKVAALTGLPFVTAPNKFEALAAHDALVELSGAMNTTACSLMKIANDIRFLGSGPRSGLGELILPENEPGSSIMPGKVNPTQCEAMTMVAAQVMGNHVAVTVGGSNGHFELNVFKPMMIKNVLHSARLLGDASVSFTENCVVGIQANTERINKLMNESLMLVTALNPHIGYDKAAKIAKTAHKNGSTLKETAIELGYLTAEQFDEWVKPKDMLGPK
p53null 39C kill – kills p53 null cells at the nonpermissive temperature; H1299 p53-null (neo) cells, 39C, ATPlite viability, 24 h; Potency, µM (doses to about 46.1 µM), actives largely listed as cytotoxic; 55,000 compounds, 0.97% hits; note: nearly all actives have a fitted effect of over 50% in size
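Following overnight plating at 37C (600 cells/well), H1299-neo or H1299-p53A138V cells are dosed up to 46 uM. Incubation lasts 24 hr at 39C before ATP detection.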
p53null 32C tox – p53 null cell cytotoxicity, permissive temperature; H1299-neo p53 null cells, ATP luminescence, 24 h, 32C; Potency, µM (doses to about 46.1 µM), actives largely listed as cytotoxic; 55,000 compounds, 0.62% hits; note: nearly all actives have a fitted effect of over 55% in size
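Overnight 37C seeding (600 cells/well) of H1299-neo preceded a 24 hr, 32C exposure to compounds up to 46 uM. ATP levels, read by luminescence after 20 min at RT, indicated surviving cells.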
Each line names hits and unclear results; the compound was inactive in the other large screens. Sampled rows, rich in hits. Any-hit rate of the full collection: about 1.2%. Calls come from the whole dose curve; as a rule, active = well fitted curve in the direction sought with a large enough effect; inconclusive = small, poorly fitted or top-dose-only effect, or another doubt; inactive = no such curve, though single readings can be large; an effect the other way counts as inactive or inconclusive.

COc1cccc(NC(=O)CSc2nnc3[nH]c(=O)cc(-c4ccccc4)n23)c1	p53null 39C kill inconclusive, p53null 32C tox inconclusive
O=C(NCc1ccccn1)c1cc(-c2ccc(-c3ccccc3)cc2)nc2ccccc12	p53null 39C kill 7.9µM (no result: FH mod, p53null 32C tox)
CN(C)c1ccc(/C=C/c2noc(-c3ccccc3O)n2)cc1	none
Cc1ccn(-c2cc(Cl)ccc2[C@@H](Oc2cc(-c3ccc(C[C@H](N)C(=O)O)cc3)nc(N)n2)C(F)(F)F)n1	none (no result: p53null 39C kill, p53null 32C tox)
C[C@@H]1O[C@@H](O[C@H]2[C@H](O[C@H]3[C@H](O[C@H]4CC[C@@]5(C)C(CC[C@]6(C)C5CC=C5[C@@H]7CC(C)(C(=O)O)C[C@@H](O)[C@]7(C)CC[C@]56C)[C@@]4(C)CO)O[C@H](C(=O)O)[C@@H](O)[C@@H]3O)O[C@H](CO)[C@H](O)[C@@H]2O)[C@H](O)[C@H](O)[C@H]1O (stereo partly specified)	none (no result: p53null 39C kill, p53null 32C tox)
Cc1ccc(CSc2nc3cccnc3n2Cc2ccc(C(=O)NCCc3cccs3)cc2)cc1	p53null 39C kill 4µM, p53null 32C tox 4.5µM
CCOc1ccc(-c2cccc(NS(=O)(=O)c3ccc(C)s3)c2)nn1	none
Cc1cc(N2CCCCC2)nc2ccc(NC(=O)/C=C/c3ccccc3Cl)cc12	none
COCCn1c2c([n+](Cc3cnccn3)c1C)C(=O)c1ccccc1C2=O	FH mod 22µM (no result: p53null 39C kill, p53null 32C tox)
CCOc1ccc(CCNC(=O)CSc2n[nH]c(-c3ccccc3)n2)cc1OCC	FH mod 6.3µM, p53null 39C kill inconclusive
CCN1CCN(c2cc(C)c3cc(NC(=O)c4cc(OC)cc(OC)c4)ccc3n2)CC1	p53null 39C kill inconclusive, p53null 32C tox inconclusive
O=C(Nc1cccc(Br)c1)c1cccc(S(=O)(=O)N2CCCCCC2)c1	none (no result: p53null 39C kill, p53null 32C tox)
CC(C)(C)OC(=O)N1CCC(c2c(C(=O)NCCN3CCC(Cc4ccccc4)CC3)cnn2-c2ccccc2)CC1	FH mod inconclusive, p53null 39C kill inconclusive
O=C(CSc1nnc(-c2ccccc2F)o1)Nc1ccccc1Cl	p53null 39C kill 7.9µM
COc1ccc(S(=O)(=O)Nc2cccc(-c3ccc(N4CCC(C)CC4)nn3)c2)c(OC)c1	p53null 39C kill 13µM, p53null 32C tox 13µM (no result: FH mod)
CCOC(=O)CCC(=O)O[C@H]1[C@H](O[C@@H]2[C@@H](C)[C@H](O[C@H]3C[C@@](C)(OC)[C@@H](O)[C@H](C)O3)[C@@H](C)C(=O)O[C@H](CC)[C@@](C)(O)[C@H](O)[C@@H](C)C(=O)[C@H](C)CC2(C)O)O[C@H](C)C[C@@H]1N(C)C (stereo partly specified)	none (no result: p53null 39C kill, p53null 32C tox)
O=C(NCCc1ccc(Cl)cc1)c1ccc2c(c1)nc1n2CCOC1	none
CCOc1ccc2oc(=O)cc(CN3CCN(c4ccccc4OC)CC3)c2c1	none
C/C=C(/C)C(=O)O[C@H]1C=C(CO)C(=O)[C@H](OC(=O)/C(C)=C/CO)[C@H]1C(C)C	none (no result: p53null 39C kill, p53null 32C tox)
CCOCc1cc(CN2CCN(c3ccccc3OC)CC2)c(O)c2ncccc12	FH mod inconclusive, p53null 39C kill 1.3µM
CC(NC(=O)C(O)C(C)C)C(=O)NC1C(=O)N(C)CCc2ccccc21 (stereo unspecified)	none (no result: p53null 39C kill, p53null 32C tox)
Cc1ccc(C)c(NC(=O)CSc2nnc3[nH]c(=O)cc(-c4ccccc4)n23)c1	p53null 39C kill inconclusive, p53null 32C tox 1.6µM
Nc1ccccc1NC(=O)c1ccc(CNc2nccc(-c3cccnc3)n2)cc1	none (no result: p53null 39C kill, p53null 32C tox)
CCn1c(NC(C)=O)nc2ccccc21	none (no result: FH mod)
COc1cc(/C=C/C(=O)O[C@H]2[C@@H]3C=CO[C@@H](O[C@@H]4O[C@H](CO)[C@@H](O)[C@H](O)[C@H]4O)[C@@H]3[C@@]3(CO)O[C@@H]23)ccc1O	none (no result: p53null 39C kill, p53null 32C tox)
CC(C)Cc1ccc(C(C)C(=O)OCc2ccccn2)cc1 (stereo unspecified)	none (no result: p53null 39C kill, p53null 32C tox)
Cc1nc(C#Cc2ccnc(Cl)c2)c(C)n1-c1ccc(F)cc1	none (no result: p53null 39C kill, p53null 32C tox)
COc1ccc(NC(=O)CSc2nnc(-c3ccc(C)cc3)o2)cc1	none
COc1cc(C(=O)NCC(c2cccnc2)N2CCN(c3ccc(F)cc3)CC2)cc(OC)c1OC (stereo unspecified)	p53null 39C kill 16µM
O=C(Nc1noc2ccccc12)c1ccc(F)cc1	p53null 39C kill inconclusive, p53null 32C tox 13µM
Cc1cc(N(C)C)ccc1-c1nc2ccc(-c3nc4ccc(N5CCN(C)CC5)cc4[nH]3)cc2[nH]1	none (no result: p53null 39C kill, p53null 32C tox)
NC(=O)Nc1cc(-c2cccc(F)c2)sc1C(=O)NC1CCCNC1 (stereo unspecified)	none (no result: p53null 39C kill, p53null 32C tox)
CCCNC(=O)c1ccc(Cn2c(=O)c3cccn3c3cccnc32)cc1	none
CC1CCn2c(nc3cc(C(=O)NCCc4ccc(Cl)cc4)ccc32)C1 (stereo unspecified)	none
COc1ccc(N2CCN(C(=O)c3cn(CC(C)C)c(=O)c4c3c3ccccc3n4C)CC2)cc1	FH mod 32µM
Cc1cccc(-c2cc(C(=O)NCc3ccccn3)c3ccccc3n2)c1	none (no result: FH mod, p53null 39C kill)
Cc1[nH]c2ccccc2c1C1=C(NCCc2ccc(F)cc2)C(=O)N(C)C1=O	none (no result: p53null 39C kill, p53null 32C tox)
Cc1cc(C)c2c(c1)C(N(Cc1cc(C(F)(F)F)cc(C(F)(F)F)c1)c1nnn(C)n1)CCCN2CC1CCC(C(=O)O)CC1 (stereo unspecified)	none (no result: p53null 39C kill, p53null 32C tox)
N[C@@H](CCC(=O)N[C@H](CSN=O)C(=O)NCC(=O)O)C(=O)O	none (no result: p53null 39C kill, p53null 32C tox)
CCNC(=O)OC1CCN(c2nncc3cc(OC)c(OC)cc23)CC1	none (no result: p53null 39C kill, p53null 32C tox)
O=Cc1ccc(O)c(O)c1O	FH mod 15µM (no result: p53null 39C kill, p53null 32C tox)
CC(C)OCc1cc(CN2CCN(c3cccc(C(F)(F)F)c3)CC2)c(O)c2ncccc12	FH mod inconclusive, p53null 39C kill 0.5µM, p53null 32C tox inconclusive
CCCSc1nc(NC2CC2c2ccc(F)c(F)c2)c2nnn(C3CC(OCCO)C(O)C3O)c2n1 (stereo unspecified)	none (no result: p53null 39C kill, p53null 32C tox)
CCOc1ccc(C2=C(C(=O)CC)Sc3nncn3N2C(=O)CC)cc1	p53null 39C kill inconclusive, p53null 32C tox 13µM
COc1ccc(-c2noc(CN3CCN(c4ccccc4OC)CC3)n2)cc1OC	none
Cc1ccc(NS(=O)(=O)c2cc3c(cc2N[C@@H](C)CO)NC(=O)CC3)cc1C	none (no result: p53null 39C kill, p53null 32C tox)
O=C(NCc1cccs1)c1ccc(CSc2nc3cccnc3n2Cc2ccccc2)cc1	none
Cc1cc(=O)oc2cc(NC(=O)[C@H](CCC(=O)O)NC(=O)[C@H](CC(C)C)NC(=O)[C@H](CC(C)C)NC(=O)OCc3ccccc3)ccc12	none (no result: p53null 39C kill, p53null 32C tox)
c1cc(-c2cc(C3CCNCC3)[nH]n2)ccn1	none (no result: p53null 39C kill, p53null 32C tox)
COc1ccc(CC2=NN3C([C@@H](CCc4ccccc4)[C@@H](C)O)=NC(C)C3C(=O)N2)cc1OC (stereo partly specified)	none (no result: p53null 39C kill, p53null 32C tox)
Cc1ccc(O)c(NC(=O)c2cc(-c3ccccc3O)no2)c1	none
CCCc1nn2cc(-c3ccc(C)c(C)c3)nc2s1	p53null 39C kill 10µM, p53null 32C tox 7.9µM
CNC(=O)c1cnn(-c2nc(N)c3ncn([C@@H]4O[C@H](CO)[C@@H](O)[C@H]4O)c3n2)c1	none (no result: p53null 39C kill, p53null 32C tox)
Cc1c(NC(=O)c2cc3c(s2)CCCC3)cccc1-c1cn(C)c(=O)c(Nc2ccc(C3C(=O)N(C)CCN3C)cc2)n1 (stereo unspecified)	none (no result: p53null 39C kill, p53null 32C tox)
CCN1CCN(c2cc(C)c3cc(NC(=O)c4cccc(Cl)c4)ccc3n2)CC1	p53null 39C kill 22µM
CC(=O)c1ccc(S(=O)(=O)Nc2ccc(-c3ccc(N4CCCCC4)nn3)cc2)cc1	p53null 39C kill 16µM, p53null 32C tox inconclusive (no result: FH mod)
COC(=O)c1ccc(Nc2nc(-c3ccc(C)cc3)nc3ccccc23)cc1	FH mod inconclusive, p53null 39C kill 16µM, p53null 32C tox inconclusive
CCn1c(C(=O)NCCc2ccc(OC)c(OC)c2)cc2sc(Cl)cc21	FH mod inconclusive
[N-]=[N+]=Nc1ccc(C(=O)CSC[C@H](NC(=O)CC[C@H](N)C(=O)O)C(=O)NCC(=O)O)cc1	FH mod 32µM (no result: p53null 39C kill, p53null 32C tox)
COc1ccc2c(c1)Cc1sc(NC(=O)c3cccc(C)c3)nc1-2	none
